A selection: hits, their analogues and other compounds. The true share with any hit is near 19%.
MCF10A rerep = DNA re-replication induction in MCF 10a cells; MCF 10A DNA re-replication, Hoechst nuclear intensity, 48 h; Potency, µM (top dose mostly 46.1 µM), hits mostly activators; hit rate 2.9% among 350,000; note: nearly all actives have a fitted effect of over 50% in size
DT40 TDP1 no CPT = qHTS for Inhibitors of human tyrosyl-DNA phosphodiesterase 1 (TDP1): qHTS in cells in absence of CPT. DT40 Tdp1-/- hTDP1 cells, no CPT, ATP luminescence, 48 h. Potency, µM (top dose mostly 46.2 µM), hits mostly inhibitors. hit rate 15% among 420,000; note: nearly all actives have a fitted effect of over 55% in size
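Stably hTDP1-transfected Tdp1-null chicken DT40 cells were treated with library compounds minus camptothecin and grown for at least 48 hr at 37 °C, after which cellular ATP was quantified by luminescence.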
Chronic BCR inh = chronic active BCR signaling inhibition; ABC-DLBCL IkBa-CBG/CBR reporter, luminescence ratio, 4 h; Potency, µM (highest dose often 46.1 µM), most hits filed as inhibitors; hit rate 0.05% among 340,000; active = well fitted inhibition curve with a large enough effect in the signal ratio, with a control signal flat, not every such curve was filed as active; inconclusive = small, poorly fitted or top-dose-only effect, or effect the other way, or a change in a side signal; the % refers to the signal ratio
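TMD8 ABC-DLBCL cells carrying doxycycline-inducible green luciferase fused to IkappaBalpha plus unfused red luciferase were exposed to compounds (up to 46 uM) for 4 hrs at 37C. Activity came from the overlap-corrected green/red luminescence ratio.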
IL1B secr inh = inflammasome signaling inhibition, IL-1 beta readout; THP-1 LPS/ATP IL-1B secretion, AlphaLISA, 16 h; stronger effect = lower value; activity change, % at 57.5 µM; hit rate 4.7% among 360,000; in the data active = activity change below about -50%; inconclusive = mostly about -30% to -49%
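THP-1 cells pretreated 1 hr with compounds (up to 57.5 uM final), then stimulated with LPS (250 ng/mL final) plus ATP (1.25 mM final); secreted IL-1B measured by AlphaLISA after 16 hr, decreased signal indicating inhibition.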
SW480 rereplic = induces DNA re-replication in SW480 colon adenocarcinoma cells | SW480 DNA re-replication, Hoechst DNA content imaging, 48 h | Potency, µM (series often up to 46.1 µM), actives largely listed as activators | hit rate 1.8% among 340,000; note: nearly all actives have a fitted effect of over 55% in size
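Image-based read-out: total Hoechst fluorescence of nuclei (405 nm excitation, 500-530 nm emission), with hits raising the fraction of high-intensity nuclei. SW480 colon cells incubated 48 hr with compounds at 37 C.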
DT40 TDP1 CPT = growth inhibition of DT40 Tdp1-/-;hTDP1 cells with camptothecin (screen for TDP1 inhibitors) | chicken DT40 Tdp1-/-;hTDP1 cells + 20 nM CPT, ATP luminescence, 48 h | Potency, µM (titrated, usually from 46.2 µM), usual class: inhibitors | hit rate 12% among 420,000 | AID 686979; note: nearly all actives have a fitted effect of over 55% in size
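Chicken DT40 Tdp1-/- cells stably complemented with human TDP1 were seeded at 400 cells/well in medium containing 20 nM camptothecin, exposed to pin-transferred compounds, and grown at 37 °C for at least 48 hr. Viability was read as ATP luminescence.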
Of the large screens only hits and unclear results are named; the others gave an inactive call. Unless noted, calls come from the whole dose curve; as a rule, active = well fitted curve in the direction sought with a large enough effect; inconclusive = small, poorly fitted or top-dose-only effect, or another doubt; inactive = no such curve, though single readings can be large; an effect the other way counts as inactive or inconclusive.

CCOc1cc(C(N)=O)cc(Br)c1OC	DT40 TDP1 no CPT 16µM, DT40 TDP1 CPT 23µM
CCc1nnc(NC(=O)CSc2nccn2-c2cccc(C)c2C)s1	MCF10A rerep inconclusive, DT40 TDP1 no CPT 8.2µM, Chronic BCR inh inconclusive, SW480 rereplic inconclusive, DT40 TDP1 CPT 16µM
Cc1ccc(C)n1-c1ccc(C(=O)/C=C/N(C)C)cc1	MCF10A rerep 23.1µM, DT40 TDP1 no CPT inconclusive, Chronic BCR inh inconclusive, IL1B secr inh -86.6, SW480 rereplic inconclusive, DT40 TDP1 CPT inconclusive
O=C1c2ccccc2C(=O)N1c1nc(-c2ccc(F)cc2)cs1	DT40 TDP1 no CPT inconclusive (no result: MCF10A rerep, Chronic BCR inh, IL1B secr inh, SW480 rereplic)
O=C(Nc1ccc(Oc2ccc(NC(=O)Nc3ccc([N+](=O)[O-])cc3)cc2)cc1)Nc1ccc([N+](=O)[O-])cc1	DT40 TDP1 no CPT 2.06µM, Chronic BCR inh inconclusive, IL1B secr inh -87.6, DT40 TDP1 CPT 2.31µM
Nc1[nH]n2c(=O)cc(-c3ccccc3)nc2c1N=Nc1ccccc1	MCF10A rerep inconclusive, DT40 TDP1 no CPT 5.2µM, Chronic BCR inh inconclusive, DT40 TDP1 CPT 3.3µM
Cc1cc2nc(-c3ccccc3)c(Cc3cccc(Cl)c3)n2c(C)c1Br	DT40 TDP1 no CPT 26µM, DT40 TDP1 CPT inconclusive (no result: MCF10A rerep, Chronic BCR inh, SW480 rereplic)
O=C(CC1SC2=NCCN2C1=O)Nc1ccc(Cl)cc1 (configuration not stated)	Chronic BCR inh inconclusive
Cc1ccc(S(=O)(=O)N2CCOCC2)cc1C(=O)Nc1nc(-c2ccccn2)cs1	MCF10A rerep inconclusive, DT40 TDP1 no CPT 4.11µM, DT40 TDP1 CPT 5.17µM
CC(=O)OCC1OC(n2c(-c3ccc(Cl)cc3)ccc(C#N)c2=S)C(OC(C)=O)C(OC(C)=O)C1OC(C)=O (configuration not stated)	none (no result: Chronic BCR inh)
Cc1nc(N2CCOCC2)c2c(C)c(C(=O)Nc3ccc(F)cc3Cl)sc2n1	none
CCOc1ccccc1Oc1cn[nH]c1-c1ccc(O)cc1O	DT40 TDP1 no CPT inconclusive
COc1ccc(NC(=O)/C(N=Nc2cc(S(=O)(=O)Nc3ccc(OC)cc3)ccc2OC)=C(\C)O)cc1	MCF10A rerep 0.58µM, Chronic BCR inh inconclusive
O=c1c2cc(NC(=S)NCCN3CCCCCC3)ccc2nc2n1CCCCC2	none
NC1=NC[C@H](Cc2ccccc2)N1CCCCC1CCCCC1	DT40 TDP1 no CPT 5.2µM, IL1B secr inh inconclusive, DT40 TDP1 CPT 5.2µM
Cc1ccccc1S(=O)Cc1ccc(C(=O)N2CCN(C(=O)c3ccco3)CC2)o1 (configuration not stated)	Chronic BCR inh inconclusive
O=C(Nc1ccc(Cc2ccncc2)cc1)c1ccc(Cl)c([N+](=O)[O-])c1	MCF10A rerep inconclusive, DT40 TDP1 no CPT 18.4µM, Chronic BCR inh inconclusive, IL1B secr inh -72.7, DT40 TDP1 CPT 16.4µM
CCCCOc1ccc(C(=O)NCCOc2cccc(OC)c2)cc1	Chronic BCR inh inconclusive
NC(=O)/C(=C/c1cccnc1)NC(=O)c1ccccc1	none (no result: IL1B secr inh)
Cc1ccc(C(=O)N[C@H](C(=O)NC2CCCCC2)C(C)C)cc1	none
Cn1cc([N+](=O)[O-])c(C(=O)Nc2ccc(C(=O)N3CCCCC3)cc2)n1	MCF10A rerep 20.6µM, SW480 rereplic 14.6µM (no result: IL1B secr inh)
CC(C)c1ccc(NC(=O)CN2C(=O)NC(Cc3c[nH]c4ccccc34)C2=O)cc1 (configuration not stated)	MCF10A rerep inconclusive, DT40 TDP1 no CPT 16µM, IL1B secr inh -59, DT40 TDP1 CPT inconclusive
Nc1ccc(C(=O)N/N=C\c2cc(N=Nc3cccc4ccccc34)ccc2O)cc1	DT40 TDP1 no CPT 4.61µM, Chronic BCR inh inconclusive, SW480 rereplic inconclusive, DT40 TDP1 CPT 5.17µM
Cn1c(CCCOc2ccc(Cl)cc2Cl)nnc1SCC(=O)Nc1nccs1	DT40 TDP1 no CPT inconclusive, DT40 TDP1 CPT 23µM
O=C(COC(=O)CN1C(=O)C2CC=CCC2C1=O)Nc1cccc([N+](=O)[O-])c1 (configuration not stated)	none (no result: MCF10A rerep, Chronic BCR inh, SW480 rereplic)
O=C1c2ccc(-c3nc4ccccc4o3)cc2C(=O)N1Cc1ccccc1	DT40 TDP1 no CPT inconclusive (no result: Chronic BCR inh)
COc1cc(C(CCN2CCN(c3ccccc3)CC2)c2c(OC)cc(OC)c3c(C)cc(=O)oc23)cc(OC)c1OC (configuration not stated)	MCF10A rerep inconclusive, DT40 TDP1 no CPT 16µM, SW480 rereplic inconclusive, DT40 TDP1 CPT 16µM
COc1cc(CN2CCCCCC2)cc(OC)c1OC	none
CC(C)(C)c1nc2ccccc2c2nnc(SCC(=O)Nc3nccs3)n12	DT40 TDP1 no CPT 4.6µM, DT40 TDP1 CPT 3.3µM
O=C(O)c1ccc(COc2ccc([N+](=O)[O-])cc2)o1	Chronic BCR inh inconclusive
CCC1(C)Cc2c(sc3nc(SC)n(Cc4ccccc4)c(=O)c23)CO1 (configuration not stated)	MCF10A rerep inconclusive, DT40 TDP1 no CPT 13µM, Chronic BCR inh inconclusive, DT40 TDP1 CPT 13µM
CCCCn1c(=O)[nH]c(=O)c2c1nc(-c1ccccc1F)n2Cc1ccccc1OC	DT40 TDP1 no CPT inconclusive, Chronic BCR inh inconclusive, DT40 TDP1 CPT 23µM
COCCNC(=O)C1(C)CCCN(C(=O)c2cc(OC)c(OC)c(OC)c2)C1 (configuration not stated)	none (no result: MCF10A rerep, Chronic BCR inh, SW480 rereplic)
CCCCN(CCCC)S(=O)(=O)c1ccc(NS(=O)(=O)c2ccc(NC(C)=O)cc2)cc1	MCF10A rerep 15µM, Chronic BCR inh inconclusive
COc1ccc(N2CCN(C(=O)CCNC(=O)c3ccccc3)CC2)cc1	none
COc1ccc(C(CNC(=O)c2ccc(F)cc2)N2CCCC2)cc1 (configuration not stated)	none (no result: MCF10A rerep, Chronic BCR inh, IL1B secr inh, SW480 rereplic)
CC1(c2nnc(-c3cccc(Cl)c3)o2)CC(c2ccc(C#N)cc2)=NO1 (configuration not stated)	DT40 TDP1 no CPT 18µM, DT40 TDP1 CPT inconclusive (no result: Chronic BCR inh)
COc1ccc(C(=O)N/C(=C\c2ccc(Cl)cc2)C(=O)NCCN2CCOCC2)cc1	none (no result: MCF10A rerep, Chronic BCR inh, SW480 rereplic)
CCN1CCN(CC(=O)Nc2ccc(C)cc2C)C(=O)C1=O	none
Nc1ncc(Br)cc1S(=O)(=O)NCCC(=O)N1CCN(c2ccccc2)CC1	DT40 TDP1 CPT inconclusive
COc1cc(CN2CCN(Cc3ccccc3C(F)(F)F)CC2)cc(OC)c1OC	MCF10A rerep inconclusive, DT40 TDP1 no CPT 26µM, DT40 TDP1 CPT inconclusive
CCOc1ccc(CNc2nc3nc(C)c(Cc4ccccc4)c(=O)n3[nH]2)cc1	none (no result: MCF10A rerep, Chronic BCR inh, IL1B secr inh, SW480 rereplic)
CO[C@H]1CC[C@@]2(C)[C@@H](CC[C@@H]3[C@@H]2CC[C@@]2(C)[C@H]3C[C@H](C(=O)N[C@@H](CCCN=C(N)N)C(=O)NCC(=O)N[C@@H](CC(=O)O)C(N)=O)O[C@]23CCCO3)C1	none
COc1ccc(C(=O)NCC(c2cccs2)N2CCc3ccccc32)c(OC)c1 (configuration not stated)	DT40 TDP1 no CPT 15µM, DT40 TDP1 CPT inconclusive
